Sampled rows, rich in hits. Any-hit rate of the full collection: about 4.5%.
SKKanGAS inh = SKKanGAS growth inhibition | S. pyogenes SKKanGAS, kanamycin growth, BacTiter-Glo, 6 h | inhibition, % at 7.5 µM | 300,000 compounds, 1.3% hits;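 active = mean replicate score, as percent of positive control median, at least 50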;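 also: strain carries kanamycin resistance gene driven by streptokinase promoter and grows in 40 µg/ml kanamycin; loss of luminescence reflects streptokinase promoter inhibition or plain growth inhibition; 0% = median of DMSO wells and 100% = positive control at its reference dose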
tim23-1 inh = tim23-1 yeast growth inhibition. 330,000 compounds, 1.3% hits. inhibition, % at 20 µM. AID 463212. S. cerevisiae tim23-1 growth, BacTiter-Glo luminescence, 24 h;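 active = growth inhibition of the mutant yeast at or above 50%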;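 also: temperature-sensitive mutant grown at 25 °C; plate controls were DMSO-treated mutant yeast for no effect and medium wells lacking yeast for full effect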
TIM10 inh = growth inhibitors of TIM10 yeast strain; S. cerevisiae TIM10 strain growth, BacTiter-Glo luminescence, 24 h; inhibition, % at 10 µM; 330,000 compounds, 1.4% hits;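 active = inhibition of 40% or more at the single tested concentration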;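 also: wild-type TIM10 isogenic control strain grown at permissive 25 °C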
PfHsp90 set2 = inhibits growth of yeast expressing Plasmodium falciparum Hsp90. 310,000 compounds, 0.32% hits. S. cerevisiae expressing PfHsp90, BacTiter-Glo ATP, 48 h; yeast lacking PDR1 and PDR3 efflux regulators. AID 504621. inhibition, % at 9.4 µM;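 active = every replicate shows inhibition above about 80%, whatever the replicate mean, limit read from the data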;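 also: 0% = DMSO neutral controls and 100% = 20 µM radicicol positive controls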
NALP3 yeast inh = NALP3 inhibition in yeast; AID 2825; 330,000 compounds, 0.39% hits; Yeast reconstituted NLRP3/ASC/caspase-1, beta-gal luminescence, 24 h; inhibition, % at 10 µM;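 active = inhibition of 50% or more; inactive = inhibition below 50%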;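 also: plate controls were induced DMSO wells for no effect and uninduced yeast grown without galactose for full effect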
tim10-1 inh = inhibits growth of tim10-1 mutant yeast; AID 463190; S. cerevisiae tim10-1 ts strain growth, BacTiter-Glo, 24 h; inhibition, % at 20 µM; 330,000 compounds, 2.2% hits;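 active = inhibition of at least 40%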;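 also: mutant grown at 25 °C; 0% = DMSO wells with yeast and 100% = wells holding no yeast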
tim10-1 confirm = tim10-1 yeast growth inhibition, confirmed | AID 463213 | S. cerevisiae tim10-1 ts strain growth, BacTiter-Glo, 24 h | inhibition, % at 20 µM | shares compounds with tim10-1 inh | 7,400 compounds, 56% hits;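 active = inhibition of yeast growth at or above a set limit in either of two repeat tests at 20 µM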;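 also: tim10-1 mutant grown at permissive 25 °C to find synthetic lethal compounds; 0% = DMSO yeast wells and 100% = medium wells without yeast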
tim10 confirm = confirmation of TIM10 yeast growth inhibitors; shares compounds with TIM10 inh; S. cerevisiae tim10 strain growth, BacTiter-Glo luminescence, 24 h; inhibition, % at 10 µM; 4,600 compounds, 63% hits; AID 463215;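 active = inhibition of yeast growth at or above a set limit in either of two replicates at 10 µM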;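 also: this counterscreen used the strain with wild-type TIM10; 0% = yeast with DMSO and 100% = medium wells lacking yeast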
tim23-1 confirm = confirmation of tim23-1 mutant yeast growth inhibitors; shares compounds with tim23-1 inh; S. cerevisiae tim23-1 growth, BacTiter-Glo luminescence, 24 h; inhibition, % at 20 µM; 4,400 compounds, 83% hits;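 active = inhibition above about 39% in either of two replicate wells at 20 µM, limit read from the data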;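 also: temperature-sensitive tim23-1 mutant grown at 25 °C; 0% = DMSO wells with yeast and 100% = medium wells without yeast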
The depositor's hits bear a star; u = inconclusive; x = no result given.

SMILES | SKKanGAS inh | tim23-1 inh | TIM10 inh | PfHsp90 set2 | NALP3 yeast inh | tim10-1 inh | tim10-1 confirm | tim23-1 confirm | others
COc1cccc(Nc2ncnc3onc(-c4ccccc4OC)c23)c1 | -2.8 | 13.2 | 16.1 | -15.0 | 26.5 | 4.3 | x | x
Cc1ccc(C(=O)O/N=C(\N)Cc2cccs2)c(Cl)c1 | 4.7 | 91.3* | 85.1* | 4.7 | 25.2 | 69.3* | 63.0* | 86.7* | tim10 confirm=86.3*
N#C/C(=C\c1cccc([N+](=O)[O-])c1)C(=O)NCC1CCCO1 (configuration not stated) | -5.7 | 77.1* | 57.3* | 7.0 | -0.3 | 56.9* | 51.6* | 71.6* | tim10 confirm=45.0*
CCOC(=O)C1=C(C)N(C)C(=S)NC1c1ccccc1Cl (configuration not stated) | 1.1 | 16.9 | 21.2 | 26.1 | 2.1 | 8.5 | x | x
CN1CC(=O)N/C1=N\C(=O)Nc1ccc(O)cc1 | -2.2 | 3.6 | -0.2 | -9.2 | 3.6 | 4.5 | x | x
N/C(Cc1ccc(Cl)cc1Cl)=N\OC(=O)c1ccccc1F | 19.5 | 64.8* | 81.4* | 3.5 | 4.4 | 62.6* | 14.1 | 52.5* | tim10 confirm=87.6*
Cc1ccccc1OCCN1C(=O)C(=O)c2cccc(C)c21 | 0.7 | 60.3* | 22.8 | -0.4 | 19.5 | 44.9* | 25.5 | 33.2
O=C(NCc1cccnc1)/C(=C\c1ccc(-c2cccc(Cl)c2)o1)S(=O)(=O)c1ccccc1 | -6.3 | x | x | 6.7 | x | x | x | x
N/C(=N\OC(=O)c1cccs1)c1ccc(Cl)cc1 | -3.0 | 81.7* | 83.7* | x | 22.8 | 69.3* | 52.8* | 91.1* | tim10 confirm=84.4*
O=C(CSc1nnc2scc(-c3ccccc3)n12)c1ccc2c(c1)OCCO2 | -10.7 | 17.9 | 15.4 | -18.6 | -1.8 | 28.9 | x | x
CN(C)c1cccc(C(=O)N(C)C2CCCN(Cc3ccccc3F)C2)c1 (configuration not stated) | 1.4 | -3.6 | -5.1 | -21.9 | 25.5 | 5.0 | x | x
CN(Cc1nc2ccccc2c(=O)[nH]1)C(=O)c1ccc(S(=O)(=O)N2CCCC2)cc1 | x | 7.2 | 1.8 | -7.1 | -0.8 | -1.0 | x | x
Cc1ccc(S(=O)(=O)N2CCOCC2)cc1C(=O)N1CCN(c2ncccn2)CC1 | x | 2.2 | 1.0 | 3.5 | -15.2 | 3.5 | x | x
CC(C)Cc1nc(SCC(=O)N2CC(C)OC(C)C2)c2c(=O)n(C)c(=O)n(C)c2n1 (configuration not stated) | -0.7 | 25.0 | 13.1 | 18.9 | 6.2 | 22.1 | x | x
COc1ccc(Nc2cc(C)c3cc([N+](=O)[O-])ccc3n2)cc1 | 2.6 | 51.2* | 37.2 | -0.9 | 32.3 | 53.3* | 52.9* | 66.9*
Cc1cc(C)c2cccc(N)c2n1 | -9.8 | 10.4 | 15.1 | 18.5 | 24.1 | 17.9 | x | x
O=C(Nc1ccc(Cl)cc1)c1ccc(S(=O)(=O)N2CCOCC2)cc1 | 3.3 | 10.1 | 0.7 | -65.2 | 20.4 | 3.3 | x | x
Cc1ccc(NCCCCO)cc1C | 8.2 | 6.1 | -2.4 | -14.9 | 3.6 | 3.3 | x | x
Cc1[nH]c2ccccc2c1C(c1ccccn1)N1CCCC1 (configuration not stated) | -0.9 | 4.4 | 4.8 | 7.4 | 9.3 | -1.5 | x | x
Oc1ccccc1N=Cc1c(O)ccc2oc3c(c12)CCCC3 | 84.9* | 52.1* | 38.2 | -55.5 | 28.6 | 46.8* | 55.2* | 72.8*
CC[C@]12c3[nH]c4ccccc4c3CCN1C(=O)C(CC(=O)NCc1cccc(C(F)(F)F)c1)C[C@@H]2C(=O)N1CCN(C(=O)c2ccco2)CC1 (some centres not stated) | x | -0.1 | 5.7 | 5.2 | -2.4 | -3.6 | x | x
CCOC(=O)C1=C(N)OC2=C(C(=O)CC(C)(C)C2)C1C1CCCCC1 (configuration not stated) | 3.8 | 55.8* | 27.9 | 36.6 | -18.3 | 44.8* | 33.5* | 46.1*
Cc1ccc(N(C)S(=O)(=O)c2cccc(C(=O)Nc3nc4ccccc4[nH]3)c2)cc1 | u | 56.3* | 34.3 | -17.3 | 11.9 | 40.7* | 41.6* | 53.3*
O=C(O)/C=C/c1ccc2ccccc2n1 | 2.6 | 10.8 | 8.8 | -8.8 | 8.1 | 8.1 | x | x
COCCNC(=O)/C(C#N)=C/c1ccccc1Br | 5.3 | 79.0* | 76.2* | -7.5 | 15.6 | 72.3* | 74.2* | 76.5* | tim10 confirm=68.5*
SMILES | SKKanGAS inh | tim23-1 inh | TIM10 inh | PfHsp90 set2 | NALP3 yeast inh | tim10-1 inh | tim10-1 confirm | tim23-1 confirm | others
O=C(/C=C/c1ccccc1)c1ccccc1 | 4.4 | 12.9 | 5.1 | -14.5 | 10.8 | 18.4 | x | x
CC1(C(=O)O)CCC(C(=O)NNC(=O)c2ccccc2Cl)C1(C)C (configuration not stated) | 1.4 | -12.5 | -0.8 | x | 7.7 | -1.8 | x | x
COC(=O)c1cccc2c1-c1ccccc1/C2=N/O | -14.0 | 65.0* | 33.2 | -21.3 | -24.8 | 59.1* | 37.7* | 55.9*
CC1=NOC(=O)/C1=C\c1ccc(-c2ccc(Cl)cc2Cl)o1 | 70.2* | 81.1* | 21.1 | 72.0 | 8.5 | 45.5* | 46.4* | 51.0*
O=C(CN1CCN(C(=O)CCC(=O)N2CCC(c3ccccc3)=N2)CC1)Nc1ccc(F)cc1 | x | -2.8 | 0.2 | 11.8 | -2.5 | 3.2 | x | x
Cn1cccc1C(=O)N/N=C/c1c(Cl)cccc1Cl | -2.8 | 18.1 | 13.6 | -0.4 | 42.0 | 25.8 | x | x
CC(=O)c1ccc(S(=O)(=O)NC2CC(=O)N(c3ccc(C)c(C)c3)C2)cc1 (configuration not stated) | 2.5 | 6.7 | -4.0 | -21.6 | 7.7 | 2.0 | x | x
N/C(=N\OC(=O)/C=C/c1ccccc1)c1ccccc1 | -0.6 | 76.6* | 45.0* | -18.0 | 3.3 | 42.8* | 52.7* | 73.0* | tim10 confirm=63.0*
Cc1c(CC(=O)O)c(=O)oc2c(C)c3occ(-c4ccccc4)c3cc12 | 3.9 | 4.5 | 16.6 | 20.2 | 7.9 | -2.1 | x | x
C=CCOn1c(=O)c(-c2cccs2)[n+]([O-])c2ccccc21 | 5.3 | 61.4* | 40.6* | x | -15.2 | 53.1* | 21.0 | 69.8* | tim10 confirm=33.2*
COc1ccc2nc(-c3ccccn3)[nH]c2c1 | 9.7 | 0.3 | 2.8 | 14.6 | 27.7 | 6.7 | x | x
CC(C)C[C@@H](CSc1ccc(Br)cc1)N1CCN(C)CCC1=O | 5.1 | 12.4 | 8.1 | x | 21.8 | 14.1 | x | x
CC1(C)Cc2ccccc2-c2nc3n(c(=O)c21)CCCS3 | -9.7 | 50.8* | 25.5 | -18.9 | -28.1 | 42.1* | 33.0* | 59.8*
COc1ccc(C2(c3ccc(OC)cc3)NC(=O)N(CC(=O)NCC(C)c3ccccc3)C2=O)cc1 (configuration not stated) | x | -0.6 | 6.4 | -11.4 | 16.6 | -4.7 | x | x
C/C(=N\NC(=S)NCc1ccccc1)c1cccc(Br)c1 | 56.2* | 30.0 | 44.8* | -12.3 | -5.5 | 42.4* | 26.9 | x | tim10 confirm=24.2
Nc1nc(Nc2cccc(F)c2)nc2ccccc12 | 3.9 | 29.0 | 40.0 | 36.1 | 15.0 | 35.5 | x | x | tim10 confirm=29.9
Cc1cccc(OCC(=O)Nc2ccc(S(=O)(=O)N3CCCC3)cc2)c1 | 2.6 | 25.5 | 44.8* | -23.2 | 2.2 | 43.5* | 36.7* | x | tim10 confirm=46.9*

Source: PubChem BioAssay
